Results published in ChEMBL document CHEMBL4513135, “CO-ADD screening of IQOG CSIS (Spain) compounds”.
Several values for one entry are separate records, joined by “and”; a condition that tells them apart may be missing. Equal entries are not always repeated. Results with a measured potency or affinity are listed apart.

Columns and labels:
[1] = test system: Klebsiella pneumoniae; settings: Concentration 32 ug.mL-1, ASSAY_TEST Inhibition of Bacterial Growth, detection method Absorption (OD600), MEDIA CAMHB, plate type 384well, NBS, CORNING #3640, time 18 hr
[2] = test system: Candida albicans; settings: 32 ug/mL
[3] = test system: Cryptococcus neoformans; settings: Concentration 32 ug.mL-1, ASSAY_TEST Inhibition of Fungal Growth, detection method Resazurin, Absorption (OD600-OD570), plate type 384well, NBS, CORNING #3640

Compound | Inhibition ([1]; 32 ug/mL) | Inhibition [2] | Inhibition ([3]; 32 ug/mL) | Inhibition [1] [%] | Inhibition [3] [%]
N#CC1(Br)C(=N)Oc2ccc3ccccc3c2C1c1ccccc1 (stereo unspecified) | 8.56% and 13.61% | 5.08% and 2.03% | -52.48% and -41.25% |  | 
O=C(Cc1c[nH]c2ccccc12)N/N=C/c1ccco1 |  | -1.03% |  | 10.08 | -6.47
O=C1OC(c2ccccc2)=NC12CC2c1ccc([N+](=O)[O-])cc1 (stereo unspecified) |  | 1.56% |  | 15.67 | -2.27
N#Cc1c(N)nc(NCCCCC2CCN(Cc3ccccc3)CC2)c(C#N)c1-c1ccccc1 |  | 2.22% |  | 9.09 | 0.12
O=C(N/N=C/c1c[nH]c2ccccc12)c1ccco1 |  | 1.93% |  | 12.93 | -1.51
CCOC(=O)c1cc2cc(OC)ccc2n1C |  | 0.11% |  | -11.12 | -3.08
Clc1ccc(-c2cn3ccccc3n2)cc1 |  | -1.23% |  | 18.54 | -7.53
C#CCN(C)Cc1cc2cc(OCc3ccccc3)ccc2n1C.O=C(O)C(=O)O |  | 2.13% |  | 16.32 | -91.88
CCOC(=O)C1=C(C)OC(N)=C(C#N)C1c1ccccc1OC (stereo unspecified) |  | 23.3% |  | 15.52 | -0.68
COc1ccc(C2C(C#N)=C(Cl)Oc3c2ccc2ccccc32)cc1OC (stereo unspecified) |  | 18.1% |  | -4.48 | -55.36
C#CCN(C)Cc1cc2cc(OC)ccc2n1C |  | 5.35% |  | 12.36 | -77.43
O=C(N/N=C/c1ccc(Cl)cc1)c1cc2ccccc2[nH]1 |  | 3.28% |  | -19.43 | -0.9
